In PubChem BioAssay (Tox21):
Records with an inconclusive call do not appear. Values without a mark were called inactive. Calls of active or inactive are those of the source. The call rests on the fitted dose curve; in most records, active means well fitted inhibition curve with a large enough effect in the repeat runs; inconclusive means weak or mixed curves; inactive means no such curve, though single readings can be large or run the other way.

The molecules below were run against Cytochrome P450 2C19 (Homo sapiens) (UniProt P33261) (assay: Cytochrome P450 Family 2 Subfamily C Member 19 (CYP2C19) small molecule antagonists: luciferase reporter qHTS assay (AID 1671197; further: nearly all actives have a fitted effect of over 65% in size)). Settings: P450-Glo CYP2C19 enzyme, luciferin luminescence, 1 h; series mostly up to 115 µM; activity change, negative = inhibition: at the top concentration.
Chain of Cytochrome P450 2C19 (Homo sapiens) (P33261 whole entry, looked up): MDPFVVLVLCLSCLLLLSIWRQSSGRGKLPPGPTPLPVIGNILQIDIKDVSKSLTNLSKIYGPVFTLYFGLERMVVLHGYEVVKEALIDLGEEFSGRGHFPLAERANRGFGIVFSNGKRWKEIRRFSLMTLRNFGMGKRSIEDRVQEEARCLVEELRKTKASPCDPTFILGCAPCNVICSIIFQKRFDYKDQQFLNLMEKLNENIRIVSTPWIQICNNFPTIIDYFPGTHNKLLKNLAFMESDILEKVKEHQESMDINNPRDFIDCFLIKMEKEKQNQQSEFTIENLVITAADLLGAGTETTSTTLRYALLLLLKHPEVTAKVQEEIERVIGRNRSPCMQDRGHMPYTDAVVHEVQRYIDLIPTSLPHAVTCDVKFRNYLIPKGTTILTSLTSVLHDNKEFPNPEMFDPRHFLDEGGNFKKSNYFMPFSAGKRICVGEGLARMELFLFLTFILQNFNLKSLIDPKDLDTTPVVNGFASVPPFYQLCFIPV
How it was run: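 Relative luminescence units recorded 20 min after the detection reagent stopped a 1 h, 37C CYP2C19 reaction on proluciferin substrate, which was started by NADPH regeneration following 10 min room-temperature compound preincubation; ketoconazole positive control.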
On the % scale 0 is the no-effect control and ±100 the full control effect; potency means the concentration at half of the fitted maximal effect.

Which “activity change, negative = inhibition” value does the source give for `C[Si](C)O[Si](C)(C)O[Si](C)(C)O[Si](C)C` here?
The value was -5.95%.

For `CCCCCCCCCC(=O)OCC`, which Potency is on record?
The Potency was 56.4 µM (active).

For `C=C(C)C(=O)OCCN(C)C`, which Potency is on record?
The Potency was 36 µM (active).

For `O=C1c2cccc(O)c2C(=O)c2c(O)cc(CO)cc21`, which “activity change, negative = inhibition” value is on record?
The value was -55.1%.

With `Cc1cccc(Oc2ccccc2)c1` as the molecule, how does the Potency read?
Its Potency is 69.2 µM (active).

With `CCOc1ccc(NC(=O)CC(C)=O)cc1` as the molecule, how does the Potency read?
Its Potency is 56.4 µM (active).

Which Potency does the source give for `CC1=CCC(C(C)C)C=C1` (centres undefined) here?
The Potency was 79.6 µM (active).

How did the “activity change, negative = inhibition” value turn out when `CC(CN)CCCN` (centres undefined) was run?
The value was -20.6%.

`CC(C)(C)c1cc(CCC(=O)OCC(COC(=O)CCc2cc(C(C)(C)C)c(O)c(C(C)(C)C)c2)(COC(=O)CCc2cc(C(C)(C)C)c(O)c(C(C)(C)C)c2)COC(=O)CCc2cc(C(C)(C)C)c(O)c(C(C)(C)C)c2)cc(C(C)(C)C)c1O` was tested. Which Potency did it give?
Its Potency is 33.8 µM (active).
